Reference: PubChem BioAssay (EPA / NIEHS)
Where a structure was tested more than once in an assay, its records may differ in their call. Calls of active or inactive are those of the source. Rule for the calls: active = hit-call score of the fitted dose curve at least 0.9, where 1 is the maximum; inactive = score below 0.9.

Columns and labels:
[1] = BSK_3C_uPAR: BioMAP Diversity Plus: 3C Assay for Urokinase-type plasminogen activator receptor (uPAR) Biomarker Activity (AID 2282998); conditions: BioMAP 3C HUVEC, uPAR biomarker ELISA; actives raise or lower the signal
Outline: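 Endothelial primary cells of human umbilical vein origin received test chemical; 24 h later uPAR was assayed by ELISA. Fitting was bidirectional, DMSO as negative control.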

[2] = BSK_3C_VCAM1: BioMAP Diversity Plus: 3C Assay for Vascular cell adhesion molecule 1 (VCAM1) Biomarker Activity (AID 2282999); conditions: BioMAP 3C HUVEC, VCAM1 ELISA, cytokine-stimulated; actives raise or lower the signal
Outline: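 Endothelial cells from human umbilical vein are treated with test chemical. At 24 h, VCAM-1 is measured by ELISA, and responses in either direction are fitted relative to DMSO.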

[3] = BSK_4H_Eotaxin3: BioMAP Diversity Plus: 4H Assay for Eotaxin 3 Biomarker Activity (AID 2283000); conditions: primary human endothelial cells (HUVEC); actives raise or lower the signal;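 note: CCL26 protein level quantified by ELISA in parallel with SRB cytotoxicity check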
Outline: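 Readout is Eotaxin-3 (CCL26) level by ELISA in primary human umbilical vein endothelial cells harvested 24 h after chemical exposure; activity fitted in both directions against DMSO control.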

[4] = read-out: Intercellular Adhesion Molecule 1 (ICAM1), ICAM1 (gene 3383); assay: BSK_3C_ICAM1: BioMAP Diversity Plus: 3C Assay for Intercellular Adhesion Molecule 1 (ICAM1) Biomarker Activity (AID 2283003); conditions: primary human endothelial cells (HUVEC); actives raise or lower the signal
Outline: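 ICAM-1 levels measured by ELISA after HUVEC cultures in the 3C system had been dosed for 24 h. Gain or loss of signal relative to DMSO was fitted in both directions.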

[5] = BSK_3C_Proliferation: Cell Proliferation Assessment in the BioMAP Diversity Plus: 3C Assay (AID 2283006); conditions: primary human endothelial cells (HUVEC)
Outline: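 Read-out is total protein by SRB absorbance at 560 nm, taken as a proxy for relative cell number. Primary human umbilical vein endothelium cultured below confluence was dosed for 48 h, TCA-fixed and SRB-stained; curves were fitted bidirectionally versus DMSO.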

[6] = read-out: Interleukin-1 alpha (IL1a), IL1A (gene 3552); assay: BSK_BE3C_IL1a: BioMAP Diversity Plus: BE3C Assay for Interleukin-1 alpha (IL1a) Biomarker Activity (AID 2283016); conditions: primary human bronchial epithelial cells; actives raise or lower the signal
Outline: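 BE3C primary human bronchial epithelium; cpd 24 h; IL-1a by ELISA; bidirectional fit vs DMSO; parallel SRB (0.1% SRB, 10% TCA fix, 560 nm) for cytotoxicity.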

[7] = read-out: Monocyte Chemoattractant Protein-1 (MCP1), CCL2 (gene 6347); assay: BSK_3C_MCP1: BioMAP Diversity Plus: 3C Assay for Monocyte Chemoattractant Protein-1 (MCP1) Biomarker Activity (AID 2283017); conditions: primary human endothelial cells (HUVEC); actives raise or lower the signal
Outline: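 HUVEC, 3C system; 24 h chemical exposure; MCP-1 by ELISA; bidirectional curve fit vs DMSO baseline.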

[8] = read-out: Monocyte Chemoattractant Protein-1 (MCP1), CCL2 (gene 6347); assay: BSK_4H_MCP1: BioMAP Diversity Plus: 4H Assay for Monocyte Chemoattractant Protein-1 (MCP1) Biomarker Activity (AID 2283018); conditions: primary human endothelial cells (HUVEC); actives raise or lower the signal
Outline: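 ELISA read-out of MCP-1 from human vascular endothelial primary cells taken at 24 hours after compound exposure. Activity was fitted in both directions relative to DMSO, which served as negative control.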

[9] = read-out: Human Leukocyte Antigen - DR isotype (HLADR), HLA-DRA (gene 3122); assay: BSK_3C_HLADR: BioMAP Diversity Plus: 3C Assay for Human Leukocyte Antigen - DR isotype (HLADR) Biomarker Activity (AID 2283019); conditions: primary human endothelial cells (HUVEC); actives raise or lower the signal;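 note: ELISA of cell-surface HLA-DR on HUVEC 24 h after dosing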
Outline: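 HUVEC, 3C stimulation, 24 h post-dose; HLA-DR by ELISA; bidirectional curve fit vs DMSO baseline; gain or loss of signal scored.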

[10] = read-out: Interleukin-8 (IL8), CXCL8 (gene 3576); assay: BSK_3C_IL8: BioMAP Diversity Plus: 3C Assay for Interleukin-8 (IL8) Biomarker Activity (AID 2283020); conditions: primary human endothelial cells (HUVEC); actives raise or lower the signal
Outline: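 ELISA read-out of IL-8 from human umbilical vein endothelium, measured 24 h after chemical dosing. Activity is expressed relative to DMSO negative control, with both increases and decreases fitted.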

[11] = read-out: Monokine induced gamma interferon (MIG), CXCL9 (gene 4283); assay: BSK_3C_MIG: BioMAP Diversity Plus: 3C Assay for Monokine induced gamma interferon (MIG) Biomarker Activity (AID 2283021); conditions: primary human endothelial cells (HUVEC); actives raise or lower the signal
Outline: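 Read-out is ELISA detection of MIG on human umbilical vein endothelial cells, taken 24 h after dosing. Gain or loss of signal was scored relative to DMSO controls using bidirectional curve fitting.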

[12] = BSK_3C_SRB: Viability Assessment in the BioMAP Diversity Plus: 3C Assay (AID 2283023); conditions: primary human endothelial cells (HUVEC);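 note: fitted both ways against DMSO so a hit may be signal rise or drop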
Outline: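 HUVEC, 24 h post-dose; 10% TCA fix, 0.1% SRB stain, A560 nm. Bidirectional curve fit vs DMSO negative control.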

[13] = read-out: Pselectin, SELP (gene 6403); assay: BSK_4H_Pselectin: BioMAP Diversity Plus: 4H Assay for Pselectin Biomarker Activity (AID 2283026); conditions: primary human endothelial cells (HUVEC); actives raise or lower the signal
Outline: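 ELISA read-out of P-selectin on human umbilical vein endothelium after 24 h of dosing. Values derive from bidirectional fitting relative to DMSO. Parallel SRB protein staining flagged overt cytotoxicity.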

[14] = BSK_4H_SRB: Viability Assessment in the BioMAP Diversity Plus: 4H Assay (AID 2283027); conditions: primary human endothelial cells (HUVEC);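 note: cells exposed to compound for 24 h before staining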
Outline: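 Absorbance at 560 nm of SRB-stained total protein served as the viability read-out in confluent primary human umbilical vein endothelium 24 h after chemical treatment. Curves were fitted bidirectionally against DMSO as negative control.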

[15] = BSK_BE3C_SRB: Viability Assessment in the BioMAP Diversity Plus: BE3C Assay (AID 2283028); conditions: primary human bronchial epithelial cells
Outline: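 Primary human bronchial epithelium; chemical dosing, 24 h; 10% TCA fix, 0.1% SRB stain, A560; bidirectional fit vs DMSO baseline.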

[16] = read-out: Thrombomodulin, THBD (gene 7056); assay: BSK_3C_Thrombomodulin: BioMAP Diversity Plus: 3C Assay for Thrombomodulin Biomarker Activity (AID 2283029); conditions: primary human endothelial cells (HUVEC); actives raise or lower the signal
Outline: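 Read-out is ELISA of thrombomodulin on human umbilical vein endothelium 24 h after chemical dosing. Gain or loss of signal is scored relative to DMSO. Overt cytotoxicity is checked in parallel cultures by sulforhodamine B staining.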

[17] = read-out: Urokinase-type plasminogen activator receptor (uPAR), PLAUR (gene 5329); assay: BSK_4H_uPAR: BioMAP Diversity Plus: 4H Assay for Urokinase-type plasminogen activator receptor (uPAR) Biomarker Activity (AID 2283030); conditions: primary human endothelial cells (HUVEC); actives raise or lower the signal
Outline: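 HUVEC, 24 h post-dose; uPAR by ELISA; bidirectional fit vs DMSO baseline.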

[18] = read-out: Vascular endothelial growth factor receptor 2 (Homo sapiens) (UniProt P35968); assay: BSK_4H_VEGFRII: BioMAP Diversity Plus: 4H Assay for Vascular endothelial growth factor receptor 2 (VEGFR2) Biomarker Activity (AID 2283031); conditions: primary human endothelial cells (HUVEC); actives raise or lower the signal;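 for AC50: cell-surface VEGFR2 protein level quantified by ELISA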
Outline: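 HUVEC (human primary), 4H system; 24 h post-dose; VEGFRII by ELISA; bidirectional curve fit vs DMSO baseline; gain or loss of signal scored.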

[19] = read-out: Human Leukocyte Antigen - DR isotype (HLADR), HLA-DRA (gene 3122); assay: BSK_BE3C_HLADR: BioMAP Diversity Plus: BE3C Assay for Human Leukocyte Antigen - DR isotype (HLADR) Biomarker Activity (AID 2283032); conditions: primary human bronchial epithelial cells; actives raise or lower the signal
Outline: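 ELISA read-out of HLA-DR on human lung bronchial epithelial primary cells, measured 24 h post-dosing. Both increases and decreases were scored relative to DMSO vehicle.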

[20] = read-out: Vascular cell adhesion molecule 1 (VCAM1), VCAM1 (gene 7412); assay: BSK_4H_VCAM1: BioMAP Diversity Plus: 4H Assay for Vascular cell adhesion molecule 1 (VCAM1) Biomarker Activity (AID 2283033); conditions: primary human endothelial cells (HUVEC); actives raise or lower the signal;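 note: cell-surface VCAM-1 protein measured by ELISA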
Outline: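 ELISA read-out of VCAM-1 on human umbilical vein endothelium 24 hours after chemical dosing; gain or loss of signal was fitted relative to DMSO, with sulforhodamine B staining of parallel cultures flagging overt cytotoxicity.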

[21] = read-out: Interferon-gamma inducible Protein 10 (IP10), CXCL10 (gene 3627); assay: BSK_BE3C_IP10: BioMAP Diversity Plus: BE3C Assay for Interferon-gamma inducible Protein 10 (IP10) Biomarker Activity (AID 2283034); conditions: primary human bronchial epithelial cells; actives raise or lower the signal
Outline: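 Chemical is dosed onto human lung bronchial epithelial primary cells, cultures are incubated 24 h, and IP-10 is then quantified by ELISA. Gain or loss of signal is fitted in both directions relative to DMSO.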

[22] = read-out: Monokine induced gamma interferon (MIG), CXCL9 (gene 4283); assay: BSK_BE3C_MIG: BioMAP Diversity Plus: BE3C Assay for Monokine induced gamma interferon (MIG) Biomarker Activity (AID 2283035); conditions: primary human bronchial epithelial cells; actives raise or lower the signal;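 note: MIG protein measured by ELISA in BE3C cultures after 24 h of dosing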
Outline: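 MIG level was determined by ELISA after 24 h chemical treatment of primary human bronchial epithelial cells. Values were fitted bidirectionally with DMSO as the negative control and activity baseline.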

[23] = read-out: Plasminogen activator inhibitor-1 (PAI1), SERPINE1 (gene 5054); assay: BSK_BE3C_PAI1: BioMAP Diversity Plus: BE3C Assay for Plasminogen activator inhibitor-1 (PAI1) Biomarker Activity (AID 2283037); conditions: primary human bronchial epithelial cells; actives raise or lower the signal
Outline: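 Primary human lung bronchial epithelial cells; chemical dosing; 24 h; PAI-1 measured by ELISA; bidirectional fit referenced to DMSO as negative control.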

[24] = read-out: urokinase plasminogen activator (uPA), PLAU (gene 5328); assay: BSK_BE3C_uPA: BioMAP Diversity Plus: BE3C Assay for urokinase plasminogen activator (uPA) Biomarker Activity (AID 2283038); conditions: primary human bronchial epithelial cells; actives raise or lower the signal;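 note: uPA protein level quantified by ELISA in cell cultures; uPA read one day after compound addition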
Outline: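 ELISA read-out of uPA in human lung primary bronchial epithelial cultures, 24 h post-dosing. Gain or loss of signal fitted bidirectionally relative to DMSO baseline; cytotoxicity checked in parallel cultures via SRB total protein stain.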

[25] = read-out: Urokinase-type plasminogen activator receptor (uPAR), PLAUR (gene 5329); assay: BSK_BE3C_uPAR: BioMAP Diversity Plus: BE3C Assay for Urokinase-type plasminogen activator receptor (uPAR) Biomarker Activity (AID 2283039); conditions: primary human bronchial epithelial cells; actives raise or lower the signal;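 note: uPAR protein level measured by ELISA on the cells; cells exposed to compound for one day before measurement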
Outline: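 Human bronchial epithelial primary cells; chemical exposure 24 h; uPAR by ELISA; bidirectional fit vs DMSO control.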

[26] = read-out: Interleukin-6 (IL6), IL6 (gene 3569); assay: BSK_CASM3C_IL6: BioMAP Diversity Plus: CASM3C Assay for Interleukin-6 (IL6) Biomarker Activity for (AID 2283040); conditions: primary human coronary artery smooth muscle cells; actives raise or lower the signal
[27] = read-out: Tissue plasminogen activator (tPA), PLAT (gene 5327); assay: BSK_BE3C_tPA: BioMAP Diversity Plus: BE3C Assay for Tissue plasminogen activator (tPA) Biomarker Activity (AID 2283041); conditions: primary human bronchial epithelial cells; actives raise or lower the signal;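 note: tPA level quantified by ELISA one day after compound addition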
Outline: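 Primary human lung bronchial epithelial cultures receive test chemical; after 24 h, tPA is quantified by ELISA, and gain or loss of signal is fitted bidirectionally relative to DMSO baseline.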

Measured: AC50

CCCC[N+](CCCC)(CCCC)CCCC
inactive: [1] | [2] | [3] | [4] | [5] | [6] | [7] | [8] | [9] | [10] | [11] | [12] | [13] | [14] | [15] | [16] | [17] | [18] | [19] | [20] | [21] | [22] | [23] | [24] | [25] | [26] | [27]
active: [18] 2140 nM
